# Laboratory results reported in PubChem BioAssay (Tox21).
# Records with an inconclusive call do not appear. Activity calls are given as the source filed them. Calls come from the whole dose curve; as a rule, active = well fitted cell-killing curve with a large enough effect in the repeat runs; inconclusive = weak or mixed curves, or effect the other way; inactive = flat fitted curve, though single readings scatter.
# Assay: qHTS assay to identify small molecule agonists of the constitutive androstane receptor (CAR) signaling pathway - cell viability counter screen (AID 1224836); note: nearly all actives have a fitted effect of over 45% in size
# Settings: HepG2-CYP2B6-hCAR viability, CellTiter-Fluor, 23 h, PK11195 added to every well; series mostly up to 92.4 µM; viability change, negative = cytotoxic: at the top concentration
# Text: U.S. Tox21 Program National Center for Advancing Translational Sciences [NCATS] NIH Chemical Genomics Center [NCGC] U.S. Environmental Protection Agency [EPA] National Institutes of Environmental Health Sciences [NIEHS] National Toxicology Program [NTP] U.S. Food and Drug Administration [FDA] Tox21 Assay Overview: The constitutive androstane receptor (CAR) is a nuclear receptor which regulates multiple drug metabolizing enzymes (DMEs) and transporters. Activating CAR will generally increase the transcription and subsequent translation of CYP2B6 and CYP3A4. These two DMEs represent about 50% of the drug metabolizing potential in the body. […] Recently, there have also been studies performed indicating CARs role in energy metabolism and cancer therapy. Therefore, inducing CARs activity could have a potential effect on diabetes and cancer. Identifying environmental toxins and compounds which modulate CAR, through the use of the Tox21 10K compound collection, will be an important step in determining the toxicity and potential therapeutic effects these factors will have on the human body. To differentiate true CAR agonists from cytotoxic substances, the assay is multiplexed with a cell viability assay.
# Tox21 Assay Protocol Summary: A double-stable (hCAR and CYP2B6-2.2kb) transfected cell line, derived from human hepatoma (HepG2) cells, was utilized for the duration of the quantitative high-throughput screens. The HepG2-CYP2B6-hCAR cells were dispensed at 2500 cells/4 uL/well in 1536-well white solid bottom plates using a Multidrop Combi. After the assay plates were incubated at 37 C/5% CO2 for 4 hrs, 23 nL of compounds at 15 concentrations (from 5-48 columns) or positive control (from 1 to 4 columns) were transferred to the assay plates using a Pintool station. One uL of PK11195 (final concentration = 0.75 uM) was added, using a Flying Reagent Dispenser, inside each well. After a 23 hr incubation period at 37 C/5% CO2, 1 uL of CellTiter-Fluor reagent was added into each well of the assay plates using a Flying Reagent Dispenser. The fluorescence intensity in the plates was then measured using a ViewLux plate reader.
# % is set by controls: 0 for no effect and ±100 for the full control effect.
Structure (SMILES),"viability change, negative = cytotoxic",Potency
C/C=C/CC#N,4.77% (inactive),–
NC(=O)CS(=O)C(c1ccccc1)c1ccccc1 (stereo not given),1.61% [at 42.5 µM] (inactive),–
NC(=O)OCCCc1ccccc1,9.66% [at 42.5 µM] (inactive),–
Cc1ccc2c(c1)C1CN(C)CCC1N2 (stereo not given),3.2% [at 19 µM] (inactive),–
CCSC(=O)Cl,0.685% (inactive),–
CCC(=O)c1ccc(Cl)cc1,2.42% (inactive),–
O=C(Cl)/C=C/C(=O)Cl,8.44% (inactive),–
C=CCC1(C(C)CC)C(=O)NC(=O)NC1=O (stereo not given),11.3% [at 42.5 µM] (inactive),–
c1ccc2c(c1)CCNC2,-13.5% (inactive),–
CCOP(=S)(OCC)Oc1ccc(Cl)cc1Cl,6.05% (inactive),–
CCN[C@@H](C)Cc1ccccc1,4.19% (inactive),–
OP(O)c1ccccc1,5.42% (inactive),–
N#CC(Br)(Br)C(N)=O,8.85% (inactive),–
O=C1CCCCC1Cl (stereo not given),-1.71% (inactive),–
CN(C)C(=O)Oc1cc(OC(=O)N(C)C)cc(C(O)CNC(C)(C)C)c1 (stereo not given),4.78% [at 42.5 µM] (inactive),–
O=[N+]([O-])CCO,2.33% (inactive),–
CC(O)CCl (stereo not given),6.16% (inactive),–
C[N+]1(C)CCCCC1,3.22% (inactive),–
Brc1c(Br)c(Br)c(Br)c(Br)c1Br,3.28% [at 8.39 µM] (inactive),–
NCC1(CC(=O)O)CCCCC1,10.2% [at 42.5 µM] (inactive),–

Structure (SMILES),"viability change, negative = cytotoxic",Potency
Clc1nc(Cl)nc(Nc2ccccc2Cl)n1,-0.455% (inactive),–
Cn1c(CCCC(=O)O)nc2cc(N(CCCl)CCCl)ccc21,0.486% [at 42.5 µM] (inactive),–
COc1ccc2c(C(=O)c3ccc(Cl)cc3)c(C)n(CC(=O)O)c2c1,4.37% [at 42.5 µM] (inactive),–
C[C@H](N)C(=O)c1ccccc1,3.06% (inactive),–
CCCCCCC(=O)CCCCCC/C=C/C[C@@H](O)[C@H](O)[C@@](N)(CO)C(=O)O,6.33% [at 19 µM] (inactive),–
COc1cc(CCN)cc(OC)c1OC,0.674% (inactive),–
CCOC(=O)COc1ccc(Cl)cc1Cl,0.609% (inactive),–
CCN[C@H](C)Cc1cccc(C(F)(F)F)c1,0.93% (inactive),–
N[C@@H]1C[C@H]1c1ccccc1,18.8% [at 42.5 µM] (inactive),–
C=CCN1CC[C@]23CCCC[C@H]2[C@H]1Cc1ccc(O)cc13,-3.09% [at 42.5 µM] (inactive),–
BrCC1CO1 (stereo not given),4.81% (inactive),–
COc1ccccc1OC,1.63% (inactive),–
CCN[C@@H](C)Cc1cccc(C(F)(F)F)c1,1.23% [at 42.5 µM] (inactive),–
CCCCCCCCSC(=O)Oc1cc(Cl)nnc1-c1ccccc1,-1.4% (inactive),–
CCOP(=O)(CN(CCO)CCO)OCC,0.415% (inactive),–
CNC(=O)O/N=C(/CSC)C(C)(C)C,0.879% (inactive),–
C=CC1(C)OC(=O)N(c2cc(Cl)cc(Cl)c2)C1=O (stereo not given),–,inactive
C#CCOC(=O)/C=C(C)/C=C/CC(C)CCCC(C)C (stereo not given),6.62% (inactive),–
CCC(C(N)=O)N1CCCC1=O (stereo not given),5.89% [at 42.5 µM] (inactive),–
CCOC1Oc2ccc(OS(C)(=O)=O)cc2C1(C)C (stereo not given),-0.0261% (inactive),–
